# Source: the supplement of paper PMC6555819
# Key:
# Test in all cases: PBM binding z-score (relative to random genomic background probes); higher = stronger binding; sequences stand for … in GC…GCGATTGACAGCGTAGAATGAAGG
# [1] = system: RARb homodimer (NR concentration 270 nM)
# How it was run: (§1)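 Ligand-free nuclear receptor dimers were applied to custom Agilent 4×180K protein-binding microarrays whose double-stranded probes carried direct-repeat seeds, single-nucleotide variants, half-site ablations and random human genomic background sequences in 34-nt variable regions. Incubation lasted 1 h. Binding z-scores were computed against the random background probes from regression-normalized fluorescence.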
# [2] = system: RARg:RXRa (NR concentration 270 nM, RXRa partner concentration 90 nM)
# How it was run: as §1
# [3] = system: RARg homodimer (NR concentration 270 nM)
# How it was run: as §1
# [4] = system: RXRa DBDmut IVT, anti-RXR (DBD mutation: RXRa K156A/R161A, NR concentration 90 nM)
# How it was run: as §1
# [5] = system: RXRa homodimer (NR concentration 180 nM)
# How it was run: as §1
# [6] = system: THRa:RXRa (NR concentration 90 nM, RXRa partner concentration 90 nM)
# How it was run: as §1
# [7] = system: THRa homodimer (NR concentration 90 nM)
# How it was run: as §1
# [8] = system: VDR homodimer (NR concentration 270 nM)
# How it was run: as §1
Sequence,PBM binding z-score [1],PBM binding z-score [2],PBM binding z-score [3],PBM binding z-score [4],PBM binding z-score [5],PBM binding z-score [6],PBM binding z-score [7],PBM binding z-score [8]
GCTAGTTGGTCATTAAAAGGTCACACACCGGTCG,5.47,6.05,4.99,0.694,5.65,3.8,2.01,1.75
CCTAGTTTGTCAGGAGGTCACACACCGGATATGA,4.01,4.61,3.87,1.93,4.52,3.62,2.87,3.26
GCTACTAGGTCAACTGATGGTCAGCTAAAGCTCG,3.31,5.27,5.19,1.63,3.06,2.9,0.994,0.21
CGTCCAATGTCAATGCTAGGTCAGTGAAAGCATT,2.73,3.07,1.98,0.448,0.676,2.23,0.915,0.181
ATATATAGGTTAGCTGGGGTCATTCAGACTAGGC,3.92,4.47,3.4,2.09,5.55,5.15,3.63,5.64
CTTACTGGGCCAAGGTCATTGATCAGTCAAAGCA,3.49,4,3.2,2.11,3.65,3.43,2.31,3.76
ATACCAAGGTGATCGTGAGGTCGCTGATACTAAC,1.68,2.37,0.989,0.175,1.43,3.3,2.48,1.6
TGTCAAGGTTCAAAGGTAACGTAAGTATCCACAC,1.99,4.38,3.11,4.37,6.08,3.12,-0.0609,4.49
TCTAGTTGGTCAAAGGTCACAAACTCGAAATGCG,4.92,6.76,6.07,1.79,7.88,3.84,1.73,2.43
TGAATAAGGTTATAAGATCAGGGAACGTTGCAAA,0.682,1.59,1.14,0.444,1.89,1.79,0.426,0.135
TCTCTTAGTTGATTAGGGCAACCGAAACAGCGGA,0.99,0.874,0.649,1.47,0.82,0.934,0.61,0.608
TCTTGGAGATCAAAGGTTAAGAAAGCCGAAGCCT,1.18,2.07,0.819,0.202,4.66,1.4,-0.671,-0.245
AGAATGAGGTTACCACAGATCAGGGAAACGCTTG,0.855,2,1.62,1.24,2.61,2.93,0.878,0.395
GGAACGAGGGCATTCGAGTTGCTAGCATGGCGAT,0.541,0.857,1.12,2.88,0.425,2.25,-0.87,2.87
CGTCAAATTTCAACTAAGGTAACGTAAAGCACGC,0.545,0.344,0.568,0.715,0.436,2.71,1.89,0.604
ACCTCTAGGTAAAGTTCAGTGAAAGATCGATAGA,2.27,1.59,2.19,1.47,0.983,0.866,-0.127,1.51
CAGCCTAGGTTAGGGCCAGTATAGGAGGAACGTT,0.216,0.0888,0.349,-0.851,0.0782,-0.0554,-0.75,-0.636
AATACAGGCTCATCGTAGGCCAGAGTACGCACAG,0.104,-0.0529,0.066,-0.472,-0.0365,0.0323,-0.199,0.118
AGAACGAGGGGACGCTGAGTTGATAGCAGAGTAG,0.0721,0.0507,0.265,0.401,-0.0794,0.202,-0.233,1.16
ATCTCTAGGTTAAGTTCAGTGAAAGATCGATAGA,2.18,2.18,2.54,2.12,1.41,1.99,1.4,3.19
GGAACGAGCGCATTCGAGTTGATAGCATGGCGAT,-0.974,-0.544,-0.227,0.0101,-0.607,-0.857,-1.27,-0.406
TCTATTAGTTGATTAGGGTAACCGAAACAGCGGA,0.423,0.525,0.53,1.03,0.666,1.61,0.861,0.517
CATACAGGGTCAGCTATGCCAGAGTAGGGACGGC,2.98,4.2,4.27,1.55,4.14,2.75,0.818,1.06
TAGCTTAGGTCAGATCGGGCCAGTATACGCTATA,2.23,2.89,3.71,-0.0319,1.47,4.3,0.376,-0.357
CGTCGAAGGTCAAGGTCAGTGAAAGAGACTCGAA,5.05,6.76,7.33,2.59,6.08,3.98,2.07,1.98
CGTCCAAGGTCAGCAGGTCAGTGAGAGCGACGTG,5.13,6.35,6.67,2.46,5.29,4.01,2.56,1.93
ATATGTTGGTTAGCTGGGGTCATTCAGACTAGGC,3.55,3.66,2.3,1.91,4.97,4.21,3.57,5.32
ATATGTAGGTTATCGGGTCAGTCAGTTTGCGCAT,2.84,2.76,2.42,1.01,2.44,2.68,2.08,2.46
